Screening data (PubChem)
Beta apoptosis: inhibitors of cytokine-induced beta cell apoptosis, primary screen, luminescence; INS-1E cytokine-induced death, ATP luminescence, 48 h; percent of positive-control rescue, neutral wells zero; protection from apoptosis, % (test concentration not listed); 300,000 tested, 0.8% active; AID 435005, 2010;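 active = Every replicate reaches about 75%, or at least half do and their mean reaches it too, limit read from the data; inconclusive = At least half of replicates reach the limit but their mean does not; inactive = Under half of replicates reach the limit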;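 also: higher means more ATP so stronger rescue from cytokine killing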
MPTP block: mitochondrial permeability transition pore inhibitors, primary screen, biochemical, isolated mouse mitochondria, absorbance | Ca2+ swelling absorbance, 30 min | inhibition, % at 10 µM | 360,000 tested, 1.4% active | AID 602449, 2012;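 active = inhibition of 50% or more, scaled per plate between neutral and stimulator controls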
Calb FLC: C. albicans growth inhibition with fluconazole, primary screen, CaCi-2 strain, Alamar Blue fluorescence; C. albicans CaCi-2 (fluconazole-resistant clinical isolate) + fluconazole, 48 h; growth inhibition, % (no concentration beside the values); 300,000 tested, 0.57% active;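 active = growth inhibition above about 58% in most replicates, limit read from the data, passing the limit was not always enough; inconclusive = exactly half the replicates above a set limit; inactive = most replicates below a set limit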;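 also: all wells also contain fluconazole at 8 µg/ml as a sub-toxic cotreatment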
SKKanGAS inh: S. pyogenes SKKanGAS growth inhibitors in kanamycin, primary screen, streptokinase expression inhibitor project, SKKanGAS strain, BacTiter-Glo luminescence | 6 h | inhibition, % at 7.5 µM | 300,000 tested, 1.3% active;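 active = mean replicate score, as percent of positive control median, at least 50; inconclusive = mean below 50 but one replicate at or above 50; inactive = mean and every replicate below 50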;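 also: strain carries kanamycin resistance gene driven by streptokinase promoter and grows in 40 µg/ml kanamycin; loss of luminescence reflects streptokinase promoter inhibition or plain growth inhibition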
CSC inhib: cancer stem cell viability inhibitors, primary screen, luminescence; inhibition, % at 7.5 µM; AID 2717, 2010; 300,000 tested, 1.1% active; cancer stem cell-like cells viability; in the data active = inhibition above about 75%; inconclusive = no clear call, values can overlap the other calls; tested in HMLE shEcad cells
Mdm2-MdmX inh: inhibitors of human Mdm2-MdmX association, primary screen, cell-based, luminescence, split luciferase, SaOS-2, uHTS | Protein Mdm4 (Homo sapiens) + E3 ubiquitin-protein ligase Mdm2 (Homo sapiens), … | SaOS-2 split-luciferase Mdm2/MdmX complementation | inhibition, % at 8 µM | 330,000 tested, 3% active;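 active = inhibition of at least 50% at 8 µM in the primary screen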
Of the large screens only hits and unclear results are named; the others gave an inactive call. Only some compounds are listed: those with a hit (about 5.4% of all), similar ones and a draw of the others.

CCC1(CC)Cc2ccccc2-c2nc(NCCCO)[nH]c(=O)c21	none
CCCCCCc1nc(C(N)=O)c2[nH]c(=O)n(-c3ccc(OC)cc3OC)c2n1	none
CN(C)/C=C1\N=C(c2cccnc2Oc2ccc(Cl)cc2)OC1=O	none
COc1ccc(/C=N/NC(=O)c2cc(C34CC5CC(CC(C5)C3)C4)[nH]n2)cc1O	CSC inhib 97
Cc1cccc2c(=O)n3c(cc12)-c1[nH]c2ccccc2c1CC3	none (no result: Beta apoptosis, Calb FLC, SKKanGAS inh, CSC inhib, Mdm2-MdmX inh)
O=C(Cc1c[nH]c2ccccc12)NCc1ccc(Cl)cc1Cl	Calb FLC inconclusive
COc1ccc(C(=O)N2CCc3c([nH]c4ccccc34)C2C(F)(F)F)cc1 (configuration not stated)	SKKanGAS inh 52
CCN(C(=O)COC(=O)CCS(=O)(=O)c1ccccc1)c1c(N)n(Cc2ccccc2)c(=O)[nH]c1=O	none (no result: Beta apoptosis, Calb FLC, SKKanGAS inh, CSC inhib, Mdm2-MdmX inh)
Cc1cccc(C(=O)OCC(=O)N2CCN(C(=O)c3ccco3)CC2)c1O	none (no result: Calb FLC, SKKanGAS inh)
O=C(Nc1ccc(C(=O)NC2CCCCC2)cc1)c1cccnc1	Beta apoptosis 100
CCOC(=O)c1cnn(-c2ccc(NS(=O)(=O)c3ccc(Cl)cc3)cc2)c1C(F)(F)F	SKKanGAS inh 55
Cc1cc(C)cc(NC(=O)CSc2nc3ccccc3nc2N2CCCCC2)c1	none
COc1ccc(-c2ccc3nnc(SCC(=O)N4CCCC4)n3n2)cc1	none
CCCCN(C)c1nc(-c2ccco2)c2c(c1C#N)CC(C)(C)OC2	CSC inhib inconclusive
COc1ccc(OC)c(/C=C/C(=O)Nc2ccc(OC)nc2)c1	Calb FLC 113
CC(=O)N1c2ccc(S(=O)(=O)N3CCC(C(=O)N4CCN(c5cccc(C(F)(F)F)c5)CC4)CC3)cc2CC1C (configuration not stated)	Beta apoptosis 92
COc1ccc2nc(-n3c(C)ccc3C)sc2c1	SKKanGAS inh 54
Fc1ccc(N2CCN(Cc3c[nH]c4ccccc34)CC2)cc1	Beta apoptosis 91 (no result: MPTP block)
NNC(=O)c1ccc(OCC2CC(c3ccc(Cl)cc3)=NO2)cc1 (configuration not stated)	SKKanGAS inh 51
COc1cc(C(=O)N/N=C/c2ccc(OC(=O)c3ccccc3Cl)c(OC)c2)ccc1O	SKKanGAS inh 66
CCCc1nc(SCC(=O)Nc2nnc(SCC)s2)c2c(=O)n(C)c(=O)n(C)c2n1	none
CCc1ccc(/C=C2/SC(=S)N(CCCC(=O)Nc3ccccc3C(=O)O)C2=O)cc1	Calb FLC 86, SKKanGAS inh 52
Cn1ncc2c(N3CCC(Cc4ccccc4)CC3)ncnc21	none
COc1ccc(-c2csc(-c3cccs3)n2)c(OC)c1	none (no result: Beta apoptosis, CSC inhib)
COc1cccc(C(=O)NC(=S)N2CCN(c3ccc(C(F)(F)F)cc3[N+](=O)[O-])CC2)c1	SKKanGAS inh 70.3 (no result: Beta apoptosis)
CC(=O)Nc1cccc(NC(=O)Nc2ccc(C)c(Cl)c2)c1	none
Cc1cccc(C)c1N(CC(=O)N1CCN(c2ccccc2F)CC1)S(C)(=O)=O	none
N=c1c(C(=O)NC2CCCCC2)cc2c(=O)n3ccccc3nc2n1Cc1ccccc1	none
CC1=NN(c2nc3ccccc3[nH]2)C(=O)/C1=C/N(C)C	Beta apoptosis 113, CSC inhib 91 (no result: SKKanGAS inh)
CCOC(=O)C1=NN(C(=O)c2ccc(C)cc2)C(O)(c2ccc(Cl)cc2)C1 (configuration not stated)	Calb FLC inconclusive, SKKanGAS inh 55
Oc1cccc(NC(=S)N=Nc2c(O)[nH]c3ccccc23)c1	none
COC1=CC(=O)C(O)=C(CCCCCCC/C=C/CCCCCCCC2=C(O)C(=O)C=C(OC)C2=O)C1=O	Calb FLC 81
Cc1ccc2oc(-c3ccc(NC(=O)c4cccnc4)cc3)nc2c1	Beta apoptosis 86, Calb FLC inconclusive (no result: CSC inhib)
COc1ccc(-c2cn3cccnc3n2)cc1F	none
Cn1cccc1-c1nc2ccccc2n1Cc1ccccc1	CSC inhib 88
COc1cccc2sc3ccc(C#Cc4ccc(N)cc4)cc3c(=O)c12	SKKanGAS inh 76
Cc1cc(N2C(=O)C(O)=C(C(=O)c3cc4ccccc4o3)C2c2ccc(Br)cc2)no1 (configuration not stated)	SKKanGAS inh 87
CCC1CCCCN1CCCNC(=O)C1CCN(c2nnc(-n3cccc3)s2)CC1 (configuration not stated)	none
O=C(COC(=O)C12CC3CC(CC(O)(C3)C1)C2)Nc1ccc(Br)cc1F	none (no result: Calb FLC, SKKanGAS inh)
